Screening results (PubChem BioAssay)
Compounds with a hit are over-represented: about 2.7% of the library has one in this group of screens.
CHT block: human CHT choline transport inhibition. actives 0.86% (n = 310,000). B-score at 10 µM. CHT-expressing cells, membrane potential dye, choline response; hits give low values;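 active = B-score over 3 SD under the library average, and starting fluorescence ratio not unusually high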;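 also: choline stimulus applied at its EC90 after an EC20 pre-addition; B-score computed on integrated fluorescence ratio after choline addition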
IDE cell inh: cellular human IDE inhibition. HEK cells, FAbetaB cleavage, fluorescence polarization. actives 0.41% (n = 320,000). AID 434962. inhibition, % at 5.59 µM;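 active = percent inhibition above the average of all tested compounds plus 3 SD, set per screening campaign, cut at about 16% in these data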;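 also: IDE supplied by intact live HEK cells; FP after avidin binding of uncleaved biotin substrate so inhibition keeps polarization high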
CHT PAM: allosteric activators of human choline transporter CHT; B-score at 10 µM; CHT-expressing cells, membrane potential dye, choline EC20; hits give high values; LV-AA mutant CHT in HEK293 cells; Q9GZV3; actives 0.49% (n = 310,000);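 active = initial fluorescence not abnormally high and integrated response B-score, plate-corrected, over 3 SD above library mean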
ANO1 activ: activates or potentiates the mouse TMEM16A chloride channel; Q8BHY3; HEK293 TMEM16A/YFP-H148Q/I152L, iodide quench fluorescence; hits give low values; B-score at 10 µM; actives 0.3% (n = 340,000); AID 623877;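 active = fluorescence-ratio B-score plate-corrected deviation score at least 3 library SD below zero, with starting fluorescence score within 5 deviations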;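 also: channel opened by trigger with iodide after compound preincubation; score built on the fluorescence ratio of max minus min over baseline; more negative score means more quench and so TMEM16A activation or potentiation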
TMEM16A inh: blocks the mouse calcium-activated chloride channel TMEM16A; HEK293 TMEM16A/YFP iodide influx fluorescence, ionomycin; Q8BHY3; normalized B-score (activity score, 25-100; higher = stronger inhibition) at 10 µM; AID 588511; actives 1.2% (n = 310,000);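 active = ratio plate-corrected score three or more library SD toward inhibition, starting fluorescence score within five deviations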;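 also: score derived from kinetic fluorescence span divided by baseline fluorescence per well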
IDE cell activ: IDE (human) activation, cell-based | actives 0.073% (n = 340,000) | P14735 | activation, % at 5.96 µM | AID 493087 | HEK cells, FAbeta-B cleavage, fluorescence polarization; 0% vehicle, 100% cell-free pure enzyme wells;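 active = activation above the mean of all tested compounds plus 3 SD, set per screening campaign, cut at about 17% in these data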
Each line names hits and unclear results; the compound was inactive in the other large screens.

Cc1ccc(NC(=O)C(NC2CCCc3ccccc32)c2ccccc2)c([N+](=O)[O-])c1 (configuration not stated)	ANO1 activ -5.8
O=C(c1ccc(CS(=O)(=O)c2ccc(Br)cc2)o1)N1CCN(c2ccccn2)CC1	ANO1 activ -7.84
Cc1cc(C(=O)OCC(=O)Nc2cccc(S(=O)(=O)N3CCOCC3)c2)c(C)o1	ANO1 activ -6.25
CC(C)N(C(=S)Nc1cccc(C(F)(F)F)c1)C(C)c1ccccn1 (configuration not stated)	TMEM16A inh 100
O=C(Nc1cc(S(=O)(=O)Nc2ccccc2Cl)ccc1O)c1ccc(F)cc1F	none (no result: CHT block, CHT PAM, TMEM16A inh)
CCOc1ccc(OCC(=O)OC(C)C(=O)NC2CCCC2)cc1 (configuration not stated)	none (no result: CHT block, CHT PAM, TMEM16A inh)
Cc1ccc(S(=O)(=O)NCC(c2ccco2)N2CCc3ccccc3C2)cc1 (configuration not stated)	TMEM16A inh 25
N#Cc1c(-c2ccc(Cl)cc2)c2c([nH]c1=O)-c1ccccc1OC2	IDE cell inh 16
c1nc2n(n1)C1=C(CCCC1)C1(CCCCC1)N2	ANO1 activ -4.8
Cc1cc(C(=O)OCC(=O)Nc2cccc(S(N)(=O)=O)c2)c2ccccc2n1	none
CCOc1ccccc1NC(=O)C(OC(=O)c1ccc(O)cc1)c1ccccc1 (configuration not stated)	TMEM16A inh 25
CC1CCCN(C(=O)CSCC(=O)Nc2nc(-c3cccs3)cs2)C1 (configuration not stated)	none
CCCCCCCCCCn1c2c(c(=N)c3c1CCC3)CCC2	CHT PAM 16, TMEM16A inh 100
COC(=O)C1CCCCN1C(=O)c1cc(COc2cccc3cnccc23)on1 (configuration not stated)	TMEM16A inh 25
CSc1nc(Cl)c(Br)c(Nc2c[nH]c(=O)[nH]c2=O)n1	none (no result: CHT block, IDE cell inh, CHT PAM, TMEM16A inh)
COc1cc(C(=O)Nc2ccc(S(=O)(=O)Nc3cc(C)nc(C)n3)cc2)cc(OC)c1OC	none
Cc1cccc(NC(=O)CCC(=O)N2CCOCC2)n1	none (no result: CHT block, CHT PAM, TMEM16A inh)
O=C(NCCOc1ccc(F)cc1)c1ccccc1SCc1ccccc1	TMEM16A inh 25
COc1ccccc1NC(=O)CN1C(=O)CC(C)S(=O)(=O)c2ccccc21 (configuration not stated)	none
COc1ccc(-c2noc(-c3ccccc3-c3ccccc3)n2)cc1	TMEM16A inh 25
CN(CC(=O)Nc1c(F)cccc1F)Cc1cccs1	none
Cc1cc2nc(C)n(CCCNC(=O)Nc3ccc(C#N)cc3)c2cc1C	none
COc1ccc(OCCNc2cc(N3CCOCC3)ccc2[N+](=O)[O-])cc1	IDE cell activ 20
CCOc1ccc(Nc2ccc([N+](=O)[O-])c3nonc23)cc1	TMEM16A inh 100
CN(c1ccccc1)S(=O)(=O)c1cccc(NC(=O)CSc2nncs2)c1	none
CNC(CC(=O)c1ccc([N+](=O)[O-])cc1)C(Cl)(Cl)Cl (configuration not stated)	TMEM16A inh 25
COC(=O)C1CCN(Cc2ccc(OCCCN3CCN(c4ccc([N+](=O)[O-])cc4)CC3)cc2)CC1	TMEM16A inh 25
COc1ccc(-c2csc(Nc3ccccn3)n2)cc1OC	TMEM16A inh 25
COc1ccc(Nc2nc(-c3sc(N)nc3C)cs2)cc1	none
Fc1cccc(Cl)c1Cn1nnc(-c2ccc3c(c2)OCO3)n1	none
COc1ccc2c3c(cccc13)C(=O)CC2	IDE cell activ 43 (no result: IDE cell inh)
N#Cc1nc(Cc2cccc3ccccc23)oc1N1CCCCC1	ANO1 activ -23, TMEM16A inh 100
CCOc1ccc(C2=Nn3c(nnc3-c3ccccc3OC)SC2)cc1	CHT block -5.3
CC(Sc1nnc(-c2ccccc2)c(-c2ccccc2)n1)C(=O)NCC1CCCO1 (configuration not stated)	none (no result: CHT block, CHT PAM, TMEM16A inh)
Cc1cc(NC(=O)c2ccc3c(c2)C(=O)N(c2cccc(C)c2C)C3=O)no1	none
O=C(CN1C(=O)NC2(CCCCC2)C1=O)N1CCN(S(=O)(=O)c2cccc(F)c2)CC1	none
CCc1nc2ccccc2c(C(=O)OCC(=O)N2CC(C)OC(C)C2)c1C (configuration not stated)	none
O=C1NC(=S)SC1=C1CCCCCC1	CHT block -6.03
COc1ccc(C(=O)NC(=S)NNC(=O)[C@H]2C[C@@H]2c2ccccc2)cc1OC	none
Cc1cc(NS(C)(=O)=O)c(=O)n(Cc2c(F)cccc2Cl)c1	none
